# Reference: PubChem BioAssay AID2235 (The Scripps Research Institute Molecular Screening Center, 2010)
# Hit rate of the full screen: of about 320,000 compounds, about 2,800 (0.88%) were called active. The sample holds actives, similar compounds and a random draw of the others, so the mix is not that of the screen. Values without a mark were called inactive.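 Rule for the calls: active = inhibition above the mean inhibition of all tested compounds plus 3 SD, computed separately for each screening campaign (cut at about 15% in these data); inactive = the rest.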
# Biological target: Serine/threonine-protein phosphatase PP1-alpha catalytic subunit (Homo sapiens) (UniProt P62136)
# Sequence (P62136 whole entry, looked up): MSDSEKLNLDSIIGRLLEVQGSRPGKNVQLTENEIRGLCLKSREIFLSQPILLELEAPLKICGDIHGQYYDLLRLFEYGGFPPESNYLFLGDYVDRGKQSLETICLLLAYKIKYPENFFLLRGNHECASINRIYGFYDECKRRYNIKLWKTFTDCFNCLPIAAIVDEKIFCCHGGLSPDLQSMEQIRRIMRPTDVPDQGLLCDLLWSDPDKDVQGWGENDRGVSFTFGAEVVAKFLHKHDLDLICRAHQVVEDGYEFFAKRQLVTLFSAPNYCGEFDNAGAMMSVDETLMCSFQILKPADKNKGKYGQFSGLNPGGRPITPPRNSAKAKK
# Assay: inhibition of human PP1 catalytic subunit – biochemical, fluorescence, OMFP substrate, single point, counter-screen for PP5 inhibitor project, primary screen (AID 2235)
# Details: purified PP1alpha, at 6.7 µM, stronger effect = higher value
row,Structure (SMILES),inhibition
1,CC1(C)C2CC=C(/C=N/NC(=O)c3ccc(Cl)cc3)C1C2 (centres undefined),0.59%
2,COc1ccc(NC(=O)C2C3CCC(O3)C2C(=O)O)cc1OC (centres undefined),71.5% (active)
3,COC(=O)/C(C#N)=C/c1occc1C,-1.37%
4,CN1C(=O)/C(=C/c2ccc(C(=O)NC3CCCC3)cc2)Oc2ccccc21,1.1%
5,C=CCSc1nnc(N2C(=O)C(O)=C(C(=O)c3ccco3)C2c2ccc(F)cc2)s1 (centres undefined),10.6%
6,Cc1ccc(C(=O)NNC(=O)c2cccs2)cc1,3.43%
7,O=C1N=C(N2CCCC2)S/C1=C\c1cccc(Br)c1,-0.89%
8,COc1cc(N2C(=O)CSC2=S)cc(OC)c1OC,-0.27%
9,COc1ccc(NC(=S)SC)cc1OC,-7.31%
10,Fc1cccc(Cl)c1COc1ccc(-c2nnco2)cc1,0.3%
11,O=C(NNC(=O)C(O)c1ccccc1)NC1CCCCC1 (centres undefined),-1.2%
12,Brc1ccc(C2=CC(c3ccco3)n3ncnc3N2)cc1 (centres undefined),0.45%
13,Cc1ccc(CSCC2Nc3ccc(C(=O)N4CCN(c5ccc(F)cc5)CC4)cc3NC2=O)cc1 (centres undefined),17.7% (active)
14,COc1cc(-c2nn3c(-c4cccc(C)c4)nnc3s2)cc(OC)c1OC,7.7%
15,CCc1ccc(NC(=O)CSc2nnc(-c3cnccn3)n2Cc2ccco2)cc1,2.61%
16,Cc1ccc2nc(N3C(=O)C(O)=C(C(=O)c4ccco4)C3c3cccc(O)c3)sc2c1 (centres undefined),21.7% (active)
17,CCCCC(=O)Nc1ccc(C(=O)Nc2cc(C(F)(F)F)ccc2Cl)cc1,1.1%
18,C#CCOCCOCCOCCNc1nc(N2CCN(C(=O)[C@H](CCCCN)n3cc(CCC(=O)O)nn3)CC2)nc(N2CCN(C(=O)[C@H](CCCCN)n3cc(CC(C)O)nn3)CC2)n1 (some centres undefined),5.96%
19,COC(=O)C1=C(O)/C(=C/c2ccc(OCC(=O)Nc3ccccc3)cc2)N=C1C,1.71%
20,O=C(/C=C/c1ccco1)Nc1ccc(Oc2ccccc2)cc1,3.61%

row,Structure (SMILES),inhibition
1,NC(=O)c1ccsc1NC(=O)c1ccco1,1.47%
2,O=C(Nc1ccc(F)cc1)N1CCCC(c2nc3c(nnn3Cc3ccccc3Cl)c(=O)[nH]2)C1 (centres undefined),4.93%
3,O=C(COC(=O)c1ccccc1SCC(=O)N1CCCC1)Nc1ccccc1OC(F)F,-0.81%
4,Cc1ccc(-c2nn(-c3ccccc3)cc2/C=C2\SC(=S)N(CCCCCC(=O)O)C2=O)o1,23.8% (active)
5,O=C(O)c1ccccc1C(=O)NC1=NN(c2ccccc2)CC1,2.04%
6,O=C(CN1CCN(c2ccc(F)cc2)CC1)Nc1ccccc1,2.42%
7,Cc1ccc2c(c1)NCC(C(=O)NC1CCC(C)CC1)O2 (centres undefined),-3.3%
8,O=C1CC(c2ccccc2)=NN1c1ccc([N+](=O)[O-])cc1,15.4% (active)
9,Cc1ccccc1S(=O)(=O)N1[C@@H](c2cccc(Cl)c2)C(C(=O)O)=CC[C@H]1c1ccc(Cl)cc1,20.5% (active)
10,Cc1cnc(C(=O)N2CCCC(C(=O)c3ccc(C(F)(F)F)cc3)C2)cn1 (centres undefined),-4.22%
11,CCO/N=C(/C)c1c(O)cc(-c2ccccc2)n(-c2ccccc2)c1=O,-2.6%
12,COCCCNC(=O)C1CC(=O)N(c2ccc(C)cc2)C1 (centres undefined),73.3% (active)
13,CCc1ccc(-c2nn(-c3ccccc3)cc2CSC(=N)N)cc1,16.1% (active)
14,CC(=O)Nc1ccc(S(=O)(=O)N2CCn3cccc3C2C)cc1 (centres undefined),0.86%
15,CCCCn1c(N)c(N(CC(C)C)C(=O)c2cccc(S(=O)(=O)N3CC(C)OC(C)C3)c2)c(=O)[nH]c1=O (centres undefined),-0.35%
16,Cc1ccc(Cn2nnc3c(=O)[nH]c(C4CCN(S(=O)(=O)/C=C/c5ccccc5)CC4)nc32)cc1,20.9% (active)
17,Cc1nn(C)c(Oc2ccc(Cl)cc2)c1C=O,-4.58%
18,CC1CCCCN1S(=O)(=O)c1ccc(C(=O)Nc2nnc(-c3cccs3)o2)cc1 (centres undefined),25.9% (active)
19,COc1ccc(C2=NN(C(=O)CSc3nnnn3C)C(c3ccco3)C2)cc1 (centres undefined),-2.47%
20,CCCCn1c(SCC(=O)N2CCCC2=O)nc2cc(S(N)(=O)=O)ccc21,2.2%

row,Structure (SMILES),inhibition
1,O=C(COc1ccc(S(=O)(=O)NCc2ccccc2)cc1)N1CCOCC1,0.87%
2,COCCCn1c(-c2cccs2)nc2nc3ccccc3nc21,-1.53%
3,COCCNC(=O)C1CCN(C(=O)C2CC(=O)N(c3ccc(C)cc3)C2)CC1 (centres undefined),-0.32%
4,C=C1c2c(Cl)ccc(O)c2C(O)=C2C(=O)[C@]3(O)C(O)=C(C(N)=O)C(=O)[C@@H](N(C)C)[C@@H]3[C@@H](O)C12 (some centres undefined),23.5% (active)
5,O=C(Nc1cccc(F)c1)c1cc(-c2ccco2)nc2ccccc12,17% (active)
6,COc1ccc(C(=NN)c2ccc(OC)cc2)cc1,-2.58%
7,COc1ccc2nc(/N=C(\N)NC(=O)Nc3ccccc3)nc(C)c2c1,7.87%
8,COCC(=O)Nc1c(I)c(C(=O)NCC(O)CO)c(I)c(C(=O)N(C)CC(O)CO)c1I (centres undefined),-5.4%
9,Cc1ccc2nc(N3CCN(C(=O)c4ccco4)CC3)sc2c1,-4.18%
10,CCOc1ccc(N(CC(=O)Nc2cccc(OC)c2)S(C)(=O)=O)cc1,-2.47%
11,O=C(c1cc(C(=O)N2CCN(c3ccc(F)cc3)CC2)cc([N+](=O)[O-])c1)N1CCN(c2ccc(F)cc2)CC1,1.38%
12,CCS(=O)(=O)C1=NSC2=NC(=O)/C(=C\c3ccc(OS(=O)(=O)c4ccccc4)cc3)C(=N)N21,1.95%
13,CCn1c(SCC(=O)Nc2ccc(Br)cc2)nc2sc3c(c2c1=O)CCN(C)C3,3.91%
14,CC(C)(C)c1nnc(NC(=O)C2c3ccccc3Oc3ccccc32)s1,1.1%
15,COc1ccccc1/C=N/Nc1nc(C)c(C(C)=O)s1,1.23%
16,COCCNC(=O)c1ccccc1NS(=O)(=O)c1ccc(C)c([N+](=O)[O-])c1,-0.54%
17,CC(=O)Nc1ccc(S(=O)(=O)N2CCC(NC(=O)c3ccccc3)CC2)cc1,0.38%
18,O=[N+]([O-])c1ccccc1/C=N/n1c(COc2ccccc2)n[nH]c1=S,19.8% (active)
19,O=C(NCCN1CCOCC1)c1cc(-c2cccs2)nc2ccccc12,-5.13%
